Consider 13 molecules from PubChem BioAssay (NCI).

About 83,000 compounds went through this panel and 20% of them were active in at least one assay; those are over-represented in the sample as a whole.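 Plates (96-well) were seeded with cells, treated with compound at one concentration, and incubated for 48 hours before percent growth was determined.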 Unmarked numbers belong to inactive results. Calls of active or inactive are those of the source. How the source made its calls: active means growth percent below 10; inactive means the rest.

Some test systems named below: HCT-15 colon; HT29 colon; SNB-75 CNS; SNB-19 CNS; U251 CNS; PC-3 prostate; SK-MEL-5 melanoma; UACC-62 melanoma; LOX IMVI melanoma; SK-MEL-28 melanoma.
Common to all, as to test: NCI-60 one-dose screen, 48 h (100 = growth as untreated, 0 = no growth, -100 = all killed)
Details in all cases: 10 µM unless noted

On to `COc1cccc(-c2nn(-c3ccccc3)cc2-c2ccnc(NCCCNC(=O)c3cccc(C(F)(F)F)c3)c2)c1`, for which the growth in the experiment with HCT-15 colon is 21%; in the experiment with HT29 colon, 8.77% (active); in the experiment on SNB-75 CNS, 58.6%; with SNB-19 CNS, 45.3%; with U251 CNS it was 24.7%; in the experiment on PC-3 prostate, 13.3%. For the same molecule, the growth was -64.4% (active) in the experiment with SK-MEL-5 melanoma, 23.9% with UACC-62 melanoma, 28% in the experiment with LOX IMVI melanoma and 50.3% in the experiment with SK-MEL-28 melanoma.
As for `O=C(/C=C/c1c(Cl)nc2sccn12)c1nccs1`, the growth with HCT-15 colon was 99.3%; in the experiment with HT29 colon, 97.5%; with SNB-75 CNS, 67.1%; with SNB-19 CNS, 102%; in the experiment with U251 CNS, 91.6%; in the experiment with PC-3 prostate, 91.1%. Also, the growth in the experiment with SK-MEL-5 melanoma was 95.6%; with UACC-62 melanoma, 89.7%; in the experiment with LOX IMVI melanoma, 89.1%; in the experiment with SK-MEL-28 melanoma, 104%.
Regarding `COc1nc(N(C)O)nc(N(C)O)n1`, the growth in the experiment with HCT-15 colon was 23.9%; with HT29 colon, 46.3%; with SNB-75 CNS it was 74.5%; with SNB-19 CNS, 31.8%; in the experiment on U251 CNS it was 27.2%; with PC-3 prostate, 42.9%. For the same molecule, the growth with SK-MEL-5 melanoma was 13.1%; in the experiment on UACC-62 melanoma it was 11.5%; with LOX IMVI melanoma, 14.8%; in the experiment on SK-MEL-28 melanoma, 53.2%.
Turning to `O=C1CCC2=C3C4CCCCC4C(=O)C4CCCC(OC2C1)C34` (stereo not given), the growth is 4.39% (active) with HCT-15 colon; 85.6% in the experiment with HT29 colon; 43.1% in the experiment on SNB-75 CNS; 34.1% in the experiment on SNB-19 CNS; 4.33% (active) with U251 CNS; 46.7% with PC-3 prostate. Moreover, the growth was -77.9% (active) in the experiment on SK-MEL-5 melanoma, 50.3% with UACC-62 melanoma, 1.47% (active) in the experiment on LOX IMVI melanoma and 52% with SK-MEL-28 melanoma.
As for `Cc1ccc(-n2nc3c(c(C#N)c2=O)CC(c2ccccc2Cl)C([N+](=O)[O-])=C3O)cc1` (stereo not given), the growth in the experiment with HCT-15 colon was 61.3%; in the experiment on HT29 colon, 118%; in the experiment with SNB-75 CNS it was 75.1%; in the experiment with SNB-19 CNS it was 97.1%; in the experiment with U251 CNS, 90%; in the experiment with PC-3 prostate, 66.6%. For the same molecule, the growth in the experiment with SK-MEL-5 melanoma was 75%; in the experiment with UACC-62 melanoma, 84.3%; in the experiment with LOX IMVI melanoma it was 81.4%; in the experiment with SK-MEL-28 melanoma, 106%.
Regarding `COc1ccc(C(=O)/C=C/c2c(C(F)(F)F)nc3sccn23)cc1OC`, the growth in the experiment with HCT-15 colon is 24.6%; with HT29 colon, 12.3%; in the experiment with SNB-75 CNS, 14.3%; in the experiment with SNB-19 CNS it was 33%; in the experiment with U251 CNS, 15.1%; with PC-3 prostate, 53.3%. Besides, the growth was 31.7% with SK-MEL-5 melanoma, 20.6% in the experiment with UACC-62 melanoma, 5.55% (active) in the experiment with LOX IMVI melanoma and 52.7% in the experiment on SK-MEL-28 melanoma.
Take `Cc1cc(Cl)nc(NCc2cc(Nc3ccnc4cc(Cl)ccc34)ccc2F)n1`: the growth in the experiment on HCT-15 colon was 11.7%; with HT29 colon, 9.26% (active); with SNB-75 CNS it was 83.3%; in the experiment with SNB-19 CNS, 80.6%; with U251 CNS, 48.9%; in the experiment with PC-3 prostate it was 52.7%. In addition, the growth is 56.5% with SK-MEL-5 melanoma, 70.7% in the experiment with UACC-62 melanoma, 10.4% in the experiment on LOX IMVI melanoma and 94.1% in the experiment with SK-MEL-28 melanoma.
For `COc1cc(OC)cc(C2CC(=O)Nc3c2c(C)nn3-c2nc3ccccc3[nH]2)c1` (stereo not given), the growth with HCT-15 colon was 37.2%; with HT29 colon, 23.5%; with SNB-75 CNS, -3.14% (active); with SNB-19 CNS, 21.9%; with U251 CNS it was 16.8%; in the experiment on PC-3 prostate, 26.4%. Also, the growth in the experiment on SK-MEL-5 melanoma was -62% (active); with UACC-62 melanoma, -19.2% (active); with LOX IMVI melanoma, 1.34% (active); in the experiment on SK-MEL-28 melanoma it was 38.1%.
For the molecule `Cc1cccc(Cc2cnc(NC(=O)/C=C/c3ccco3)s2)c1`, the growth was 12.8% in the experiment on HCT-15 colon; 6.71% (active) in the experiment on HT29 colon; 16.8% with SNB-75 CNS; 52.2% in the experiment on SNB-19 CNS; 20.6% in the experiment on U251 CNS; 27.2% in the experiment with PC-3 prostate. In addition, the growth with SK-MEL-5 melanoma is 11.2%; in the experiment with UACC-62 melanoma, 28.1%; in the experiment with LOX IMVI melanoma it was 18.8%; in the experiment with SK-MEL-28 melanoma, 62.2%.
Turning to `Cc1ccccc1NC(=O)N/C(N)=N/c1nc(C)c(C)s1`, the growth in the experiment with HCT-15 colon is 26.4%; in the experiment with HT29 colon, 16.6%; in the experiment with SNB-75 CNS, -33.2% (active); in the experiment with SNB-19 CNS, 39.9%; in the experiment on U251 CNS, 21.3%; in the experiment with PC-3 prostate it was 30.6%. Moreover, the growth with SK-MEL-5 melanoma was 40.5%; in the experiment on UACC-62 melanoma, 42.7%; with LOX IMVI melanoma, 37.8%; in the experiment with SK-MEL-28 melanoma, 60.7%.
With `COc1ccc(OC)c(-c2c(C#N)c(-c3ccc(Cl)cc3)nc3c2c(-c2ccccc2)nn3-c2ccccc2)c1`, the growth with HCT-15 colon is 105%; in the experiment on HT29 colon, 109%; in the experiment on SNB-75 CNS it was 85.1%; with SNB-19 CNS, 100%; with U251 CNS it was 98.7%; in the experiment on PC-3 prostate, 92%. Besides, the growth with SK-MEL-5 melanoma was 110%; in the experiment on UACC-62 melanoma, 90.7%; in the experiment on LOX IMVI melanoma, 94.4%; in the experiment on SK-MEL-28 melanoma it was 105%.
Turning to `Cc1ccc(-c2cc(-c3ccccc3C)[nH]c(=O)c2C#N)s1`, the growth in the experiment on HCT-15 colon was 90.5%; in the experiment with HT29 colon, 122%; in the experiment on SNB-75 CNS it was 71.6%; in the experiment on SNB-19 CNS, 88.5%; with U251 CNS, 91.2%; in the experiment on PC-3 prostate it was 85.6%. For the same molecule, the growth in the experiment on SK-MEL-5 melanoma was 89.8%; in the experiment on UACC-62 melanoma, 75.5%; with LOX IMVI melanoma, 82.8%; in the experiment with SK-MEL-28 melanoma, 110%.
In the case of `COc1cccc(-c2nc3sccn3c2/C=C/C(=O)c2ccc(C(F)(F)F)cc2)c1`, the growth in the experiment with HCT-15 colon was 69.1%; in the experiment with HT29 colon it was 75.3%; with SNB-75 CNS it was 81.7%; in the experiment with SNB-19 CNS, 79.7%; in the experiment on U251 CNS, 83.2%; with PC-3 prostate, 63.2%. Further, the growth is 71.5% in the experiment on SK-MEL-5 melanoma, 66.1% with UACC-62 melanoma, 88.3% in the experiment with LOX IMVI melanoma and 83.6% in the experiment with SK-MEL-28 melanoma.
